# Source: PubChem
# In the library only some 5.7% were active in any assay of this set; here they are far more common.
# AHR act: human AHR activation. P35869. AHR-responsive luciferase reporter cells, luminescence. activation, % at 5 µM. hit rate 2.5% among 320,000. AID 2796; in the data active means activation above about 47%;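 further: 0% = vehicle wells and 100% = reference agonist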
# hgDAF12 agonist: activates the H. glycines DAF-12 receptor ligand-binding domain. HEK293 GAL4-hgDAF12 UAS-luciferase reporter, agonist luminescence; normalized to butyrate control. activation, % at 6.8 µM. hit rate 1.8% among 370,000. AID 687014;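 active means activation above a cutoff set at the mean of all screened compounds plus 3 SD, cut at about 10% in these data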;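 further: 0% = DMSO wells and 100% = sodium butyrate wells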
# DAX1 inh-1: DAX1 (NR0B1) inhibition, primary screen | HEK293T StAR-luciferase reporter, SF-1/DAX-1 repression relief | inhibition, % at 6.8 µM | hit rate 1.1% among 370,000 | AID 652010;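 active means inhibition above the mean over all tested compounds plus 3 SD, cut at about 3.6% in these data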;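 further: 0% = DAX-1 cells with DMSO and 100% = cells lacking DAX-1 with DMSO; higher inhibition means more luminescence from relief of DAX-1 repression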
# DAX1 inh-2: inhibits human nuclear receptor DAX1 | P51843 | HEK293 Gal4-DAX1 luciferase reporter, luminescence | inhibition, % at 6.75 µM | hit rate 0.99% among 340,000;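 active means inhibition above the mean over all tested compounds plus 3 SD, cut at about 4.2% in these data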;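 further: 0% = DAX1-transfected cells with DMSO and 100% = empty-vector control cells with DMSO; inhibition shows as a rise in luminescence from relieved DAX1 repression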
# Target sequence (P51843 207-470 limits assumed): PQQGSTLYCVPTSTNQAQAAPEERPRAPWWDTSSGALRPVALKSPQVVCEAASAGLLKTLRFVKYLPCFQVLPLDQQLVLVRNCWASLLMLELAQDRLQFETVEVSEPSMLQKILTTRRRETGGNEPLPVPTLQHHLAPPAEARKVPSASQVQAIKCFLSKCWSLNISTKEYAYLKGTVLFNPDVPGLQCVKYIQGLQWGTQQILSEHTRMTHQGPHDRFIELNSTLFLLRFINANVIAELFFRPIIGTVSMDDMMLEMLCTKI
# hcDAF-12 act: H. contortus DAF-12 activation, primary screen. AID 652067. HEK293 hcDAF-12 lit1-tk-luc reporter, luminescence; 0% DMSO, 100% Δ7-dafachronic acid. activation, % at 6.8 µM. hit rate 1.4% among 370,000;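 active means activation above the mean of all tested compounds plus 3 SD, cut at about 5.5% in these data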;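 further: 100% = response to 3 µM Δ7-dafachronic acid high control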
# ssDAF-12 act: S. stercoralis DAF-12 activation, primary screen; HEK293 ssDAF-12/GRIP1 lit1-tk-luc reporter, luminescence; % of 3 µM dafachronic acid response; activation, % at 6.8 µM; hit rate 1% among 370,000; AID 652126;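 active means activation above the mean over all tested compounds plus 3 SD, cut at about 0.9% in these data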;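 further: 0% = DMSO-only wells and 100% = 3 µM delta7-dafachronic acid wells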
# Active calls of the source: *; . = no result given.
SMILES,AHR act,hgDAF12 agonist,DAX1 inh-1,DAX1 inh-2,hcDAF-12 act,ssDAF-12 act
NC1=NC(c2ccccc2)=NC1(NC(=O)c1ccccc1)C(Cl)Cl (stereo unspecified),-2,-1,0,1,-1,-1
O=C(CN1C(=O)c2ccccc2S1(=O)=O)NCc1ccco1,0,2,0,0,-1,0
CC(=O)Nc1ccc(S(=O)(=O)NCC(=O)OCC(=O)N2CCc3ccccc32)cc1,17,-1,1,0,5,0.9*
Cc1cccc(C(C)C)c1NC(=O)COC(=O)CNS(=O)(=O)c1ccccc1,-1,1,2,-1,-2,0
O=C(O)[C@@H]1CCCN1C(=O)CCc1c[nH]c2ccccc12,5,1,0,0,1,-1
CCC(=O)c1c(CC)c2n3c1CC[C@H]3CCC2,3,0,0,0,-1,0
Cc1ccc(N2/C(=N/c3nc(C)cc(C)n3)NC(=O)CC2C(=O)O)cc1 (stereo unspecified),1,3,0,0,5.8*,0
Cn1cc(/C=C2\SC(=S)N(NC(=O)c3ccccc3)C2=O)c2ccccc21,21,1,-1,0,4,1.0*
O=C(CSc1nc2ccccc2s1)N1CCCCC1,13,12*,2,3,4,1
Cc1c(N=C2Nc3cccc4cccc2c34)c(=O)n(-c2ccccc2)n1C,90*,-1,0,0,0,-1
Cc1ccc(C)c(CC(=O)N2CCCC(c3cc(C(=O)NCc4cccnc4)no3)C2)c1 (stereo unspecified),.,-2,0,.,-1,-2
O=C(Nc1ccc(Cl)cc1)c1ccc2sc([C@@H]3O[C@H](CO)[C@@H](O)[C@H]3O)nc2c1,.,11*,2,.,4,0
CCc1ccc(Nc2n[n+](-c3ccccc3)c(-c3ccc(SC)cc3)s2)cc1,24,7,-1,2,2,0
O=C(CC(O)CCc1ccccc1)c1ccc(O)cc1 (stereo unspecified),5,1,2,8.4*,2,-1
Cc1ccnc(N/N=C/c2ccco2)n1,3,5,1,3,3,-1
Cc1c(=O)n(OCc2cccc(F)c2)c2ccccc2[n+]1[O-],84*,2,-1,-1,3,0
COc1ccc(Nc2nc(N)nc(COc3ccc(OC)cc3)n2)cc1,60*,4,0,0,-1,-1
COc1ccc(C(=O)Cc2ccc3c(c2)OCO3)c(O)c1,5,9,3,1,4,1.4*
COc1ccccc1NC(=O)C/C(C)=N/NC(=O)c1ccccn1,12,13*,2,3,4,0
O=c1[nH][nH]cc1C=Nc1ccc(Cl)cc1Cl,10,-1,0,1,0,1.6*
Cc1ccc(C2NC(=NCc3ccccc3)Nc3nc(C)cc(=O)n32)cc1 (stereo unspecified),-1,-1,0,1,0,-1
C=CCCC1CN(Cc2ccc(OC)cc2)S(=O)(=O)c2c(F)cccc2O1 (stereo unspecified),.,6,3,.,0,-1
Cc1nc(Nc2ccccc2F)c2oc3ccccc3c2n1,56*,5,0,0,1,-1
Cc1ccc2c(c1)c1c3n2CCN(CC#N)C3CCC1 (stereo unspecified),44,2,1,6.5*,0,-1
COC(=O)COc1ccc2c(=O)c(-c3ccccc3)coc2c1,-1,-2,0,1,-2,-1
SMILES,AHR act,hgDAF12 agonist,DAX1 inh-1,DAX1 inh-2,hcDAF-12 act,ssDAF-12 act
CC(=O)c1sc(NC(=O)C(C)(C)C)nc1C,2,4,0,0,0,-1
Cc1ccc(NC(=O)c2cc(N(C)C)ccc2[P+](=O)O)cc1,2,11*,3.7*,1,5.7*,-1
CCn1nc2cc(C(=O)NCC34CC5CC(CC(C5)C3)C4)ccc2c1OC,3,-1,0,-1,0,-1
Cc1nn(-c2ccccc2)c(C)c1C(=O)OCC(=O)Nc1cccc(S(N)(=O)=O)c1,2,2,1,0,-1,-2
O=C(CCNS(=O)(=O)c1ccccc1)OCC(=O)c1ccc[nH]1,3,4,0,1,0,-1
CCn1cc(Br)c(C(=O)Nc2cccc(Cl)c2)n1,33,5,0,0,5,-1
N#Cc1ccccc1OCC(=O)NC1CCCCCC1,.,11*,2,3,5,0
COc1ccc(OCC(=O)Nc2ccc3c(c2)CCC3)cc1,2,0,0,0,1,-1
CC1(C(=O)NS(=O)(=O)c2cccc(Cl)c2)CCN1C(=O)c1cccc2ccccc12 (stereo unspecified),.,0,1,.,2,-1
O=c1[nH]c(SCc2nc3ccccc3c(=O)n2-c2ccccc2)nc2ccccc12,55*,0,0,1,4,0
Cc1cc(C)c(S(=O)(=O)Nc2cc(SCC(=O)O)c(O)c3ccccc23)cc1C,61*,.,.,.,.,.
CC(=O)c1cc2c(cc1NC(=O)Nc1cccc(Cl)c1)OCCO2,58*,1,1,0,1,-1
C/C(=N\NC(=O)C(O)c1ccccc1)c1ccc(Cl)cc1 (stereo unspecified),2,-1,1,2,-1,1.4*
CCn1c(=O)c(C(=O)Nc2ccccc2F)c(O)c2ccccc21,22,5,1,1,6.2*,0
O=C(NCC1CCCO1)c1ccc([N+](=O)[O-])s1 (stereo unspecified),1,-1,-1,3,-3,-1
CCN(CC)CCn1c2ccccc2c2cnc(N)c(C#N)c21,6,8,3.9*,3,3,0
COc1ccccc1Nc1ncnc2c1cnn2-c1cccc(C)c1,51*,2,0,0,-1,-1
O=C(c1[nH]c(C(F)(F)F)nc1-c1ccccc1)N1CCN(C/C=C/c2ccccc2)CC1,.,0,0,.,1,-1
O=C(CNC1CCCCC1)Nc1ccc([N+](=O)[O-])cc1C(=O)Nc1ccccc1F,48*,2,-1,1,0,-2
O=C(CCNC(=O)c1ccc([N+](=O)[O-])cc1)NCCC1=CCCCC1,1,-1,0,0,-1,0
COc1cccc2cc(C(=O)OCC(=O)N3CC(C)OC(C)C3)c(=O)oc12 (stereo unspecified),10,10,3,5.5*,5.7*,-1
Cc1ccsc1CNc1ncnc2ccc(-c3c(C)noc3C)cc12,56*,-4,0,1,2,0
COc1ccc(C(=O)N/N=C(\C)CC(=O)Nc2ccc(N(C)C)cc2)c(OC)c1,2,2,0,4.7*,-1,-1
